Measured values reported in PubChem BioAssay AID720519 (National Center for Advancing Translational Sciences (NCATS), 2013).
Inconclusive results are not listed. Active and inactive are the calls of the source. Calls come from the whole dose curve; as a rule, active = well fitted activation curve with a large enough effect; inconclusive = small, poorly fitted or top-dose-only effect; inactive = flat fitted curve, though single readings scatter.

assay: qHTS for Inhibitors of Cell Surface uPA Generation: Confirmatory Assay for Cherry-picked Compounds; conditions: cell surface uPA activity generation, qHTS confirmation; series mostly up to 115 µM; inhibition: at the top concentration; for inhibition: 0% is about no effect
How it was run: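 RAW 264.7 cells at 4000/well, incubated overnight, then treated with compounds. After 24 h at 37 C, viability was read by ATPlite luminescence. An increase in signal indicates blocked uPA-dependent LF entry.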
Potency is the fitted concentration of half-maximal effect.

Compound	inhibition	Potency
COc1cc(C(C)=O)ccc1OCc1cn(CC(=O)c2ccc(O)cc2)nn1	-2.26% (inactive)	–
CC(=O)[C@@]1(O)[C@H](C)CC2C3CC=C4CC(OP(=O)(O)O)CC[C@]4(C)C3CC[C@@]21C (some centres not stated)	0.812% (inactive)	–
Cc1ccc(C)c(NC(=O)CCN2CCN(c3ccccc3F)CC2)c1	-0.576% (inactive)	–
CC/C(=N\Nc1ccccc1[N+](=O)[O-])c1ccc(O)cc1	-2% (inactive)	–
CCOc1ccc(N(CC(=O)Nc2ccc(CC)cc2)S(=O)(=O)c2c(C)[nH]c(=O)[nH]c2=O)cc1	-2.31% (inactive)	–
Cc1cc(=O)n2nc(N3CCCC(C(=O)NCc4ccc(Cl)cc4)C3)sc2n1 (configuration not stated)	-2.22% (inactive)	–
COc1ccc(C)cc1NC(=O)NNC(=O)C1CCC(C(C)(C)C)CC1 (configuration not stated)	-3.28% (inactive)	–
CCN(C(=O)CSc1ncnc2sccc12)c1c(N)n(Cc2ccccc2)c(=O)[nH]c1=O	0.737% (inactive)	–
COc1ccc(S(=O)(=O)N2CCN(Cc3ccccc3)CC2)c(C)c1	-3.46% (inactive)	–
CC(C)NCC1CCc2cc(CO)c([N+](=O)[O-])cc2N1 (configuration not stated)	4.66% (inactive)	–
COc1ccc(CN2CCN(Cc3ccc(C(F)(F)F)cc3)CC2)cc1	-2.64% (inactive)	–
COc1ccccc1NC(=O)Cn1ncc2c1-c1ccccc1OC2	-1.12% (inactive)	–
COC(=O)c1ccc(N2CCN(c3ccccc3)CC2)c(NC(=O)C2CC2)c1	-2.04% (inactive)	–
O=C(CSC1=NS(=O)(=O)c2ccccc2N1)Nc1nccs1	-0.932% (inactive)	–
COc1cc(CCC(=O)OCC(=O)NCc2ccccc2)cc(OC)c1OC	0.19% (inactive)	–
Nc1cc(=O)[nH]c(SCC(=O)Nc2cccc([N+](=O)[O-])c2)n1	-1.96% (inactive)	–
CCCCn1c(SCC(=O)Nc2cc(C(F)(F)F)ccc2Cl)nnc1C(CC)N(C)C (configuration not stated)	–	52.1 µM (active)
